From PubChem
Rows were chosen to be rich in hits. Some 28% of all compounds tested hit in one or more screens of this group.
CYP2C9 activ = CYP2C9 (human) activation | P11712 | recombinant CYP2C9, luciferin-H conversion, luminescence; stronger effect = higher value; factor 1 = untreated enzyme, 0 = blocked | activation factor at 5 µM | hit rate 1.4% among 96,000;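 active means activation factor of 2 or more for CYP2C9 at a 5 µM dose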
Target sequence (P11712 whole entry, looked up): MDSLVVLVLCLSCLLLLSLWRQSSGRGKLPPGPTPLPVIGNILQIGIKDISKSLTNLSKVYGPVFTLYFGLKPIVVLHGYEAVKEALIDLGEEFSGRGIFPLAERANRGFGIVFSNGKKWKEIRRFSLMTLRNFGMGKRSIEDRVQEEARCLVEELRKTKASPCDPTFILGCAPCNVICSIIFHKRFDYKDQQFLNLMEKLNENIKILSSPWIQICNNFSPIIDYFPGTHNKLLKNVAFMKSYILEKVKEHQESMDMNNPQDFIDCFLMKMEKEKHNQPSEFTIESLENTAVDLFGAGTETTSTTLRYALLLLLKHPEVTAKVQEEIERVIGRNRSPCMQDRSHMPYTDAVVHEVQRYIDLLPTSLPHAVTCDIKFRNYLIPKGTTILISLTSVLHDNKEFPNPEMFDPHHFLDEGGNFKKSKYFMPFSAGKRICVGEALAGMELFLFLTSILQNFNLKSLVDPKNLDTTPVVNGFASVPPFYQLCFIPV
CYP2C19 activ = cytochrome P450 2C19 (human) activation | P33261 | recombinant CYP2C19, luciferin-H EGE luminescence; stronger effect = higher value; 0 = fully inhibited enzyme, 1 = untreated enzyme | activation factor at 5 µM | 96,000 tested, under 10 active | AID 1025;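 active means activation factor of at least 2 at 5 µM in the primary screen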
CYP2C9 inhib = blocks human cytochrome P450 2C9; P11712; CYP2C9 Supersomes, luciferin-H conversion, luminescence; inhibition, % at 5 µM; hit rate 20% among 96,000; AID 777;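 active means blocking of liver enzyme CYP2C9 beyond about 50% at 5 µM, limit read from the data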
PLK1 kinase inh = blocks human PLK1 kinase activity | hit rate 0.53% among 97,000 | P53350 | inhibition, % at 10 µM | recombinant PLK1 kinase, TR-FRET peptide phosphorylation | AID 619;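 active means inhibition of 50% or more in the single-concentration screen; inactive means inhibition below 50%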
PLK1 PBD inh = inhibitors of human Plk1 polo box domain binding; hit rate 0.13% among 97,000; Plk1 PBD phosphopeptide binding, fluorescence polarization; P53350; inhibition, %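 (tested at about 20 µM)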; in the data active means inhibition above about 34%, passing the limit was not always enough
CYP2C19 inhib = inhibitors of human CYP2C19 | CYP2C19 Supersomes, luciferin-H EGE luminescence, 30 min | inhibition, % at 5 µM | hit rate 21% among 96,000;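 active means CYP2C19 inhibition above a set limit at 5 µM in the primary screen, cut at about 50% in these data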
Numbers stand for hits.

For O=C(NCc1ccc(N2CCCC2=O)cc1)c1cnccn1 the results were CYP2C9 activ inactive, CYP2C19 activ inactive, CYP2C9 inhib inactive, PLK1 kinase inh inactive, PLK1 PBD inh inactive and CYP2C19 inhib inactive.
Screening CC(C)(C)c1ccc(C(=O)Nc2ccccc2NC(=O)c2ccco2)cc1 returned PLK1 kinase inh inactive and PLK1 PBD inh inactive.
`CCOc1cc(N(CC)CC)ccc1/C=C(/C#N)c1nc2ccccc2[nH]1` gave CYP2C9 activ inactive, CYP2C19 activ inactive, CYP2C9 inhib 77, PLK1 kinase inh inactive, PLK1 PBD inh inactive and CYP2C19 inhib 56.
Screening CC12CC3CC(C)(C1)CC(CN)(C3)C2 returned CYP2C9 activ inactive, CYP2C19 activ inactive, CYP2C9 inhib inactive, PLK1 kinase inh inactive, PLK1 PBD inh inactive and CYP2C19 inhib inactive.
CCn1c(COc2ccccc2)nc2ccccc21 was read as PLK1 kinase inh inactive and PLK1 PBD inh inactive.
Screening OC(C#CCN1CCCCC1)c1ccccc1 (configuration not stated) returned CYP2C9 activ inactive, CYP2C19 activ inactive, CYP2C9 inhib inactive, PLK1 kinase inh inactive, PLK1 PBD inh inactive and CYP2C19 inhib inactive.
O=S(=O)(NCCc1ccccn1)c1ccc(F)c(F)c1 was read as CYP2C9 activ inactive, CYP2C19 activ inactive, CYP2C9 inhib inactive and CYP2C19 inhib 84.9.
Cc1cccc(N2CCN(C(=O)CCNS(=O)(=O)c3ccc4c(c3)CCC(=O)N4)CC2)c1C was read as CYP2C9 activ inactive, CYP2C19 activ inactive, CYP2C9 inhib 58 and CYP2C19 inhib inactive.
Screening Cc1cccc(-c2c3c(=O)n(C)c(=O)n(C)c3c3nnc4ccccc4n23)c1 returned PLK1 kinase inh inactive and PLK1 PBD inh inactive.
For Cc1ccc(C2Nc3ccc4ccccc4c3C3=C2C(=O)CC(C)(C)C3)o1 (configuration not stated) the results were PLK1 kinase inh inactive and PLK1 PBD inh inactive.
Screening CCOC(=O)c1[nH]c(C)c(C(=O)c2ccc(C)cc2)c1C returned CYP2C9 activ inactive, CYP2C19 activ inactive, CYP2C9 inhib inactive, PLK1 kinase inh inactive, PLK1 PBD inh inactive and CYP2C19 inhib 63.
For O=C(COC(=O)c1cc(=O)[nH]c2ccccc12)NC(=O)NC1CCCCC1 the results were CYP2C9 activ inactive, CYP2C19 activ inactive, CYP2C9 inhib 53, PLK1 kinase inh inactive, PLK1 PBD inh inactive and CYP2C19 inhib inactive.
For CC(=O)C1=C(C)NC(=O)NC1c1cccc(O)c1 (configuration not stated) the results were CYP2C9 activ inactive, CYP2C19 activ inactive, CYP2C9 inhib inactive, PLK1 kinase inh inactive, PLK1 PBD inh inactive and CYP2C19 inhib inactive.
`Cc1ccc2c(c1)c(CC(=O)Nc1ccc(C)c(F)c1)c(C(=O)O)n2C` gave CYP2C9 activ inactive, CYP2C19 activ inactive, CYP2C9 inhib 84, PLK1 kinase inh inactive, PLK1 PBD inh inactive and CYP2C19 inhib inactive.
`O=C(CCSc1nccn1Cc1ccccc1)N1CCOCC1` gave CYP2C9 activ inactive, CYP2C19 activ inactive, CYP2C9 inhib inactive, PLK1 kinase inh inactive, PLK1 PBD inh inactive and CYP2C19 inhib inactive.
Screening CCCCS(=O)CC(COc1ccc(Cl)cc1)OC(=O)c1ccccc1 (configuration not stated) returned CYP2C9 activ inactive, CYP2C19 activ inactive, CYP2C9 inhib 80.4, PLK1 kinase inh inactive, PLK1 PBD inh inactive and CYP2C19 inhib 95.4.
Cc1occc1-c1nnc(SCC(=O)NCc2ccc3c(c2)OCO3)n1CC(C)C was read as CYP2C9 activ inactive, CYP2C19 activ inactive, CYP2C9 inhib inactive, PLK1 kinase inh inactive, PLK1 PBD inh inactive and CYP2C19 inhib inactive.
`CC1CCN(CCCOc2ccc(OCc3ccccc3)cc2)CC1` gave CYP2C9 activ inactive, CYP2C19 activ inactive, CYP2C9 inhib inactive, PLK1 kinase inh inactive, PLK1 PBD inh inactive and CYP2C19 inhib inactive.
`Cc1ccc(C(C)NC(=O)/C(C#N)=C\c2c(C)[nH]c3ccccc23)cc1` (configuration not stated) gave CYP2C9 activ 2.1, CYP2C19 activ inactive, CYP2C9 inhib inactive, PLK1 kinase inh inactive, PLK1 PBD inh inactive and CYP2C19 inhib inactive.
COc1cccc(NC(=O)CCCOc2cc(=O)n(C)c3ccccc23)c1 was read as CYP2C9 activ inactive, CYP2C19 activ inactive, CYP2C9 inhib inactive, PLK1 kinase inh inactive, PLK1 PBD inh inactive and CYP2C19 inhib 64.3.
For COc1ccccc1N(O)C1CC(=O)N(c2ccc(Br)cc2)C1=O (configuration not stated) the results were CYP2C9 activ inactive, CYP2C19 activ inactive, CYP2C9 inhib inactive and CYP2C19 inhib inactive.
For CCOC(=O)N1CCN(c2c(F)cc3[nH]c(=S)[nH]c3c2Br)CC1 the results were CYP2C9 activ inactive, CYP2C19 activ inactive, CYP2C9 inhib 69.5, PLK1 kinase inh inactive, PLK1 PBD inh inactive and CYP2C19 inhib inactive.
`Cc1cc(S(=O)(=O)N2CC(=O)N(CCc3ccccc3)C(=O)C2)ccc1F` gave CYP2C9 activ inactive, CYP2C19 activ inactive, CYP2C9 inhib inactive, PLK1 kinase inh inactive, PLK1 PBD inh inactive and CYP2C19 inhib inactive.
CCCNC(=O)NCCc1ccncc1 was read as CYP2C9 activ inactive, CYP2C19 activ inactive, CYP2C9 inhib inactive, PLK1 kinase inh inactive, PLK1 PBD inh inactive and CYP2C19 inhib inactive.
`CCOc1ccc(S(=O)(=O)N2CCCCC2)c2ccccc12` gave CYP2C9 activ inactive, CYP2C19 activ inactive, CYP2C9 inhib inactive, PLK1 kinase inh inactive, PLK1 PBD inh inactive and CYP2C19 inhib inactive.
O=C(c1ccc(F)cc1)N1CCCCC(Sc2nnnn2-c2ccccc2)C1=O (configuration not stated) was read as CYP2C9 activ inactive, CYP2C19 activ inactive, CYP2C9 inhib 74, PLK1 kinase inh inactive, PLK1 PBD inh inactive and CYP2C19 inhib 73.
Screening CC(=O)Oc1ccc2c(c1)C(=O)c1ccccc1CO2 returned CYP2C9 activ inactive, CYP2C19 activ inactive, CYP2C9 inhib inactive, PLK1 kinase inh inactive, PLK1 PBD inh inactive and CYP2C19 inhib 68.
Screening Cc1cc(C)cc(OCC(=O)N(Cc2cccs2)C2CCS(=O)(=O)C2)c1 (configuration not stated) returned CYP2C9 activ inactive, CYP2C19 activ inactive, CYP2C9 inhib 54, PLK1 kinase inh inactive, PLK1 PBD inh inactive and CYP2C19 inhib 82.
